# Experimental data as given in the supplement of paper PMC11417369.
# ± gives the standard deviation of the averaged measurements. In all, about 25,000 sequences were measured (“ln(normalized median fluorescence intensity)”: median about 8.9, highest 2% from about 10 on). What follows is part of a selection rich in the highest values, with near analogues and random picks from the rest.
# System: PfAP2-LT AP2 domain (GST-tagged)
# Assay: gcPBM binding intensity (ln(normalized median fluorescence intensity)); higher = stronger DNA binding
# Outline: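 Using an Agilent 4 × 180k array, primer-extended double-stranded 36-bp intergenic genomic probes and negative controls were exposed for 1 h to GST-fused P. falciparum DNA-binding domains expressed in E. coli. Binding was carried out in 1× PBS with 1% milk, 0.2 mg/ml BSA, 0.5% salmon testes DNA and 0.03% Triton X-100, and protein was detected with Alexa488 anti-GST antibody and a 488 nm scan. Binding intensity is the highest Masliner-normalised natural-log median intensity across replicate spots of either probe orientation.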
row,Sequence,gcPBM binding intensity (ln)
1,TACACAAGCGGACACACACACATATATATATATATA [CACACA_site4832],10.415 ± 0.0071
2,CTGTTTAAAATATAAACACACATTGTTTGCTTTAGA [CACACA_site1301],8.71 ± 0.4
3,CACGCATACGGACACACACACACACCGATATATATA [CACACA_site4521],9.89 ± 0.33
4,AAAAAAAAAAAAAACACACAAACAAATGAATAAATA [CACACA_site3300],8.99 ± 0.54
5,ATTTCAAATTAATTTACACACTTCATACTAAAAGAC [CACACA_site3176],8.71 ± 0.4
6,ATATATATACCAAGTAGTACATTCTACAACTAATGT [XGTACX_site8653],8.79 ± 0.4
7,ACAAGACAGATATATACACACATACATACATACATA [CACACA_site7472],9.43 ± 0.37
8,AATACACGCAGACACACACACAAAAAAAAAAAAAAA [CACACA_site6384],9.53 ± 0.61
9,GTAGACTGAAACCACACACACATATATATATATATT [CACACA_site605],9.8 ± 0.13
10,ATAGTATACGGACACACACACACACCGATATATATA [CACACA_site5032],10.3 ± 0.38
11,TATAAACACCCATATAAACACACATACATACATACA [CACACA_site8791],9.51 ± 0.33
12,CATATAAAAGGACACACACACACATATAAATATGTA [CACACA_site6568],9.88 ± 0.3
13,AAAAGTATATATTCAGTGCATAGTCTTTAAATATAA [GTGCAC_site9522],8.7 ± 0.38
14,AAAAATTTGGCATACACACACACACCCACACCCACA [CACACA_site587],10.03 ± 0.042
15,TTTGCTTCGATATATTCACACATTTTTTTTCTTATT [CACACA_site4499],8.91 ± 0.46
16,GTGGAAAAAAATAATTGTACACAATAATAAATATAT [XGTACX_site2414],8.87 ± 0.45
17,TACAGAATTGTATATAGTACATAAAACAATATATAT [XGTACX_site7275],8.88 ± 0.4
18,TAAATAAATACATACACACACATACAGATATATATA [CACACA_site5690],9.62 ± 0.26
19,TGAACCAGATTTAGAAGTACTAAATATTACATACAT [XGTACX_site2437],8.7 ± 0.47
20,CGTGGGAGCAGACACACACACACACGCATATTTATA [CACACA_site6290],9.89 ± 0.45
21,AGTATATATACACAAGGGGAATACATATACAAAATT [TGCATGCA_negctrl_site244],9.04 ± 0.46
22,CATTATAAGAGACACACACACATATATAAATATGTA [CACACA_site6621],9.63 ± 0.38
23,AAAAAAAAAAAAAACACACACACACCCACATATACA [CACACA_site2663],10.2 ± 0.16

row,Sequence,gcPBM binding intensity (ln)
1,TAAACATACATATACACACACACACCCACACCCACA [CACACA_site492],10.3 ± 0.18
2,TATAATGATGATGATAGTACGTATGAGTAAGAAAAA [XGTACX_site31],8.99 ± 0.54
3,AAGGATATAACATACACACACACACCCATATATATA [CACACA_site4142],10.08 ± 0.099
4,CTAGCAAATACATACACACACACACCCATACATATA [CACACA_site3496],9.95 ± 0.18
5,CTGAAGGAAAAAGAAAGTACTTTTTTTTTTTTGAAG [XGTACX_site5973],8.22 ± 0.68
6,AAGGATCACCCACAAACACACATATATATATATATA [CACACA_site559],10.2 ± 0.28
7,ATATAAATAAATACAACACACATGTCATATCTAAAT [CACACA_site7533],9.12 ± 0.39
8,TGCATATACTCAAGCACACATATATATATATATATA [CACACA_site4733],9.76 ± 0.13
9,CACTAAAATGGACACACACACACACCGATATATATA [CACACA_site6139],10.1 ± 0.23
10,AACAAATACGAACACACACACACACTAAAAAAAAAA [CACACA_site6386],10.3 ± 0.2
11,AAAAAAAAAAAAAAAACACACATACATACATACATA [CACACA_site6125],9.26 ± 0.41
12,ATTATTTTATATACATGTACATATTATATATAAAAG [XGTACX_site2735],8.51 ± 0.42
13,TTAACAAATAGACACACACACACACGCAAAAAAAAA [CACACA_site6387],10.3 ± 0.33
14,TATATACACATATATAAACACACAAAAAAAAAAAAA [CACACA_site8626],8.89 ± 0.4
15,CACAAACAAAGACACACACACACACGCACAAAAATG [CACACA_site7193],10.3 ± 0.21
16,TGGGAGCACAGACACACACACACACCCATATATATA [CACACA_site335],9.98 ± 0.36
17,ATAAATAAAAAACACACACACACACCCAAAAAAAAA [CACACA_site2624],9.88 ± 0.3
18,AAATAAAATAAAACAACACACACGAATGTATAAATA [CACACA_site885],9.45 ± 0.33
19,AACCTATCTATAGGAACAATATATATATATATAATT [CACACA_negctrl_site1707],8.98 ± 0.33
20,TAAAAGGAGACATATACACACATATATATATATATA [CACACA_site5539],10 ± 0.23
21,TTTCTTAAATATATTGAGGAATAAAAAGAAGAAAAG [GTGCAC_negctrl_site281],8.33 ± 0.4
22,AATATAATATAAGGATCACACACAAACACCCATATA [CACACA_site8084],9.77 ± 0.2
